Results on 40 compounds are retold here after the supplement of paper PMC10933113.

The structures appear in SMILES notation. Where a name gives a salt, the structure may show the parent alone. ± gives the uncertainty stated by the source.

This assay has as its system THP-1. Nature of the assay: CD54 surface expression induction over DMSO control (% over DMSO); higher = stronger dendritic cell activation. To be noted: exposure time: 24 h. As for the experimental part:
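hCLAT-like CD54 and CD86 surface expression on THP1 cells after 24 h exposure at a single concentration (highest non-cytotoxic concentration, or 100-200 µM if not cytotoxic). Flow cytometry (iQue) was run on 5,000 live cells.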
For the compound `CCCCCCCCCCCCO` [1-Dodecanol] (100 µM), the “CD54 surface expression induction” value was 9.85 ± 8.8. Turning to `C/C=C/C=C/C=O` [2,4-Hexadienal] (200 µM), the “CD54 surface expression induction” value worked out at 9.31 ± 6.7. For `Nc1cc(-c2ccncc2)c[nH]c1=O` [Amrinone] (100 µM), the “CD54 surface expression induction” value was -1.65 ± 0.59. Regarding `COc1ccc(C(=O)/C(Br)=C\C(=O)O)cc1` [Cytembena] (200 µM), the “CD54 surface expression induction” value was found to be 62.5 ± 6.9. Consider `C=CCOC(=O)/C=C\C(=O)OCC=C` [Diprop-2-en-1-yl (2Z)-but-2-enedioate] (203 µM), for which the “CD54 surface expression induction” value is -3.66 ± 5.6. For `O=C(/C=C/C=C/c1ccc2c(c1)OCO2)N1CCCCC1` [Piperine] (100 µM), the “CD54 surface expression induction” value is 0.08 ± 0.77. Next, `Nc1ccccc1N` [1,2-Phenylenediamine*] (200 µM): 161 ± 20; `CCCCCCCCCCCCN(CCO)CCO` [Lauryldiethanolamine] (10 µM): -10.1 ± 4.7; `O=C(O)Cc1cc(I)c(Oc2cc(I)c(O)c(I)c2)c(I)c1` [Tetrac] (100 µM): 8.45 ± 9.3. Turning to `NC(=O)n1c(O)c(C(=O)c2cccs2)c2cc(Cl)ccc21` [Tenidap*] (200 µM), the “CD54 surface expression induction” value is 157 ± 35. Consider `COC(=O)Nc1nc2ccc(C(=O)C3CC3)cc2[nH]1` [Cyclobendazole] (100 µM), for which the “CD54 surface expression induction” value was -7.19 ± 4.8.

As for `O=c1cc(-c2ccccc2)oc2cc(O)cc(O)c12` [Chrysin] (100 µM), the “CD54 surface expression induction” value came to 18.9 ± 1.4.

In the case of `C[n+]1cc2c3c(ccc2c2ccc4cc5c(cc4c21)OCO5)OCO3` [Sanguinarine] (10 µM), the “CD54 surface expression induction” value was determined as 36 ± 5.9.

For `N=C1C=CC(=C(c2ccc(N)cc2)c2ccc(N)cc2)C=C1` [C.I. Basic Red 9 monohydrochloride] (10 µM), the “CD54 surface expression induction” value is 10.7 ± 6.1. Then `CCCCCCCCN` [n-Octylamine] (100 µM), with -6.09 ± 0.05.

Turning to `O=c1[nH]sc2cc(Cl)ccc12` [Ticlatone] (10 µM), the “CD54 surface expression induction” value is -4.79 ± 7.2. Then `N=C(N)NN=C(/C=C/c1ccc([N+](=O)[O-])o1)/C=C/c1ccc([N+](=O)[O-])o1` [Nitrovin] (10 µM), with 76.1 ± 15.

On to `C=C(C)C(=O)Nc1ccc(Cl)c(Cl)c1` [Chloranocryl] (100 µM), for which the “CD54 surface expression induction” value was found to be 0.25 ± 0.41.

Turning to `CC(C)NC(=O)c1ccc(C=O)cc1` [N-isopropyl-4-formylbenzamide] (100 µM), the “CD54 surface expression induction” value was -11.6 ± 1.7. Take `CCCCCCCCCCC=CC1CC(=O)OC1=O` (stereo not given) [3-(Dodecenyl)dihydro-2,5-furandione] (200 µM): the “CD54 surface expression induction” value was found to be 16 ± 37. For the compound `O=C(Nc1ccccc1)c1cc(Cl)ccc1O` [5-Chlorosalicylanilide] (10 µM), the “CD54 surface expression induction” value is -4.26 ± 3.3. In the case of `Cc1c(C)n(Cc2ccccc2)c2ccc(C(=O)OCCN(C)C)cc12` [Indocate] (200 µM), the “CD54 surface expression induction” value is 30.6 ± 5. Then `C=CC(=O)OCCCCCCOC(=O)C=C` [1,6-Hexanediol diacrylate] (100 µM), with -4.54 ± 2.9; and `CC(C)c1ccc2cc(C(C)C)ccc2c1` [2,6-Diisopropylnaphthalene] (200 µM), with 10.1 ± 1.7; and `Nc1ccc2cc3ccccc3cc2c1` [2-Aminoanthracene] (200 µM), with -52.5 ± 1.6.

On to `COP(=O)(O)OP(=O)(O)OC` [Dimethyl dihydrogen diphosphate] (200 µM), for which the “CD54 surface expression induction” value is -11.2 ± 2.4. Then `Cn1sccc1=O` [2-Methyl-4-isothiazolin-3-one hydrochloride] (10 µM), with -19.5 ± 27. Turning to `O=C(Oc1ccccc1)c1cccc(C(=O)Oc2ccccc2)c1` [Diphenyl isophthalate] (200 µM), the “CD54 surface expression induction” value is -2.76 ± 5. Consider `C=CC(C)(CCC=C(C)C)OC(=O)CC(C)C` (stereo not given) [Linalyl isovalerate] (200 µM), for which the “CD54 surface expression induction” value was found to be 16.3 ± 11.

With `C=CCOC(Cn1ccnc1)c1ccc(Cl)cc1Cl` (stereo not given) [Imazalil sulfate] (100 µM), the “CD54 surface expression induction” value was determined as 11.6 ± 11.

On to `c1ccc2[nH]c(-c3cscn3)nc2c1` [Thiabendazole] (100 µM), for which the “CD54 surface expression induction” value is -2.19 ± 1.1. `CC(C)C[C@H](NC(=O)[C@H](Cc1ccccc1)NC(=O)c1cnccn1)B(O)O` [Bortezomib] (10 µM): the “CD54 surface expression induction” value turned out to be 28.8 ± 9.9. `Nc1ccc(/N=N/c2ccccc2)c(N)n1` [Phenazopyridine hydrochloride] (100 µM): the “CD54 surface expression induction” value was -3.19 ± 0.03. For `CCOc1ccc2nc(S(N)(=O)=O)sc2c1` [Ethoxzolamide] (200 µM), the “CD54 surface expression induction” value was determined as 3.81 ± 6. Turning to `CC(C(=O)O)c1ccc(/C=C2\CCCCC2=O)cc1` (stereo not given) [Pelubiprofen] (100 µM), the “CD54 surface expression induction” value is -1.67 ± 0.26. For `O=C(NS(=O)(=O)/C=C/c1ccccc1)c1ccc(F)cc1Cl` (200 µM), the “CD54 surface expression induction” value is 1.54 ± 2.2. As for `CCCSS/C(CCO)=C(/C)N(C=O)Cc1cnc(C)nc1N` [Prosultiamine] (10 µM), the “CD54 surface expression induction” value is -0.63 ± 2.5. On to `NC(=O)N/N=C/c1ccc([N+](=O)[O-])o1` [Nitrofurazone] (200 µM), for which the “CD54 surface expression induction” value worked out at 15.9 ± 5.6. For the compound `CCCCCCCCCCCC(=O)NCCCN(C)C` [N-[3-(Dimethylamino)propyl]dodecanamide] (200 µM), the “CD54 surface expression induction” value came to 14.4 ± 11. For `O=C(N/N=C/c1ccccc1O)c1ccncc1` [Salinazid] (10 µM), the “CD54 surface expression induction” value was determined as 17.1 ± 8.6.
